The whole screen tested about 5,500 compounds, of which about 2,000 (36%) were called active. Not shown: some 18% with an inconclusive outcome. Rule as the data show it: active = normalized growth mostly below about 0.91 (no sharp cut-off); inconclusive = no clear call, values can overlap the other calls; inactive = mostly above about 0.92. Some of the results follow.
Assay: chemical genetic growth profiling, strain panel (AID 1159580);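 also: tested at 20 µM; growth read once vehicle control cultures reached saturation at 30 °C; 1 = growth at the plate median or of vehicle wells; lower values mean less growth of the strain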
Conditions: growth OD

Measured: normalized growth

CC1=C2C(O)C(=O)OC3CC4C(C)(C)C(=O)C=C[C@]4(C)C(CC1)[C@]23C (some centres not stated)
inactive: S. cerevisiae deletion strains, locus YJR043C, strain POL32, hits give low values 1.01 | S. cerevisiae deletion strains, locus YJR066W, strain TOR1, hits give low values 0.967 | S. cerevisiae deletion strains, locus YJR075W, strain HOC1, hits give low values 1.03 | S. cerevisiae deletion strains, locus YKL009W, strain mrt4, hits give low values 1.03 | S. cerevisiae deletion strains, locus YKL068W, hits give low values 1.01 | S. cerevisiae deletion strains, locus YKL085W, strain MDH1 (second series), hits give low values 1 | S. cerevisiae deletion strains, locus YKL085W, strain MDH1, hits give low values 1 | S. cerevisiae deletion strains, locus YKL160W, strain elf1, hits give low values 1 | S. cerevisiae deletion strains, locus YKR001C, strain vps1, hits give low values 0.996 | S. cerevisiae deletion strains, locus YKR026C, strain gcn3, hits give low values 1.01 | S. cerevisiae deletion strains, locus YKR091W, strain srl3, hits give low values 1.01 | S. cerevisiae deletion strains, locus YLL001W, strain dnm1, hits give low values 0.992 | S. cerevisiae deletion strains, locus YLL026W, hits give low values 1.01 | S. cerevisiae deletion strains, locus YLL041C, strain sdh2, hits give low values 1.02 | S. cerevisiae deletion strains, locus YLR027C, strain aat2, hits give low values 1 | S. cerevisiae deletion strains, locus YLR039C, strain RIC1, hits give low values 1.15 | S. cerevisiae deletion strains, locus YLR058C, strain SHM2, hits give low values 1.03 | S. cerevisiae deletion strains, locus YLR102C, strain apc9, hits give low values 1.02 | S. cerevisiae deletion strains, locus YLR113W, strain HOG1, hits give low values 0.984 | S. cerevisiae deletion strains, locus YLR221C, strain rsa3, hits give low values 1.03 | S. cerevisiae deletion strains, locus YLR258W, strain gsy2, hits give low values 1.01 | S. cerevisiae deletion strains, locus YLR262C, strain YPT6 (second series), hits give low values 1.06 | S. cerevisiae deletion strains, locus YLR268W, strain sec22, hits give low values 1.02 | S. cerevisiae deletion strains, locus YLR320W, strain mms22, hits give low values 1.01 | S. cerevisiae deletion strains, locus YLR342W, strain FKS1 (second series), hits give low values 1.03 | S. cerevisiae deletion strains, locus YLR342W, strain FKS1, hits give low values 1.01 | S. cerevisiae deletion strains, locus YLR357W, strain rsc2, hits give low values 1.02 | S. cerevisiae deletion strains, locus YLR370C, strain arc18, hits give low values 1 | S. cerevisiae deletion strains, locus YLR371W, strain rom2, hits give low values 0.985 | S. cerevisiae deletion strains, locus YLR384C, strain iki3, hits give low values 1.02 | S. cerevisiae deletion strains, locus YLR418C, strain cdc73, hits give low values 1.07 | S. cerevisiae deletion strains, locus YML016C, strain PPZ1, hits give low values 1.02 | S. cerevisiae deletion strains, locus YML032C, strain rad52, hits give low values 1 | S. cerevisiae deletion strains, locus YML120C, strain ndi1, hits give low values 1 | S. cerevisiae deletion strains, locus YML124C, strain tub3, hits give low values 1.01 | S. cerevisiae deletion strains, locus YMR058W, strain fet3, hits give low values 1.01 | S. cerevisiae deletion strains, locus YMR078C, strain ctf18, hits give low values 1.02 | S. cerevisiae deletion strains, locus YMR125W, strain sto1, hits give low values 1.01 | S. cerevisiae deletion strains, locus YMR129W, hits give low values 1.01 | S. cerevisiae deletion strains, locus YMR205C, strain PFK2, hits give low values 1 | S. cerevisiae deletion strains, locus YMR223W, strain ubp8, hits give low values 1.01 | S. cerevisiae deletion strains, locus YMR231W, strain pep5, hits give low values 1.01 | S. cerevisiae deletion strains, locus YMR307W, strain GAS1, hits give low values 1.03 | S. cerevisiae deletion strains, locus YNL067W, strain RPL9B, hits give low values 1.05 | S. cerevisiae deletion strains, locus YNL071W, strain lat1, hits give low values 0.999 | S. cerevisiae deletion strains, locus YNL128W, strain TEP1, hits give low values 1.02 | S. cerevisiae deletion strains, locus YNL183C, strain NPR1, hits give low values 0.978 | S. cerevisiae deletion strains, locus YNL209W, strain ssb2, hits give low values 1.01 | S. cerevisiae deletion strains, locus YNL233W, strain BNI4, hits give low values 1.06 | S. cerevisiae deletion strains, locus YNL248C, strain rpa49, hits give low values 1.01 | S. cerevisiae deletion strains, locus YNL250W, strain rad50, hits give low values 1.03 | S. cerevisiae deletion strains, locus YNL271C, strain bni1, hits give low values 1.02 | S. cerevisiae deletion strains, locus YNL298W, strain CLA4, hits give low values 1 | S. cerevisiae deletion strains, locus YNL307C, strain MCK1, hits give low values 1.03 | S. cerevisiae deletion strains, locus YNL322C, strain KRE1 (second series), hits give low values 1.04 | S. cerevisiae deletion strains, locus YNR049C, strain mso1, hits give low values 1.01 | S. cerevisiae deletion strains, locus YNR052C, strain pop2, hits give low values 1.04 | S. cerevisiae deletion strains, locus YOL012C, strain htz1 0.949 | S. cerevisiae deletion strains, locus YOL147C, strain pex11, hits give low values 1.01 | S. cerevisiae deletion strains, locus YOR001W, strain rrp6, hits give low values 1.01 | S. cerevisiae deletion strains, locus YOR061W, strain CKA2, hits give low values 1.01 | S. cerevisiae deletion strains, locus YOR069W, strain VPS5, hits give low values 1.01 | S. cerevisiae deletion strains, locus YOR070C, strain gyp1, hits give low values 1.02 | S. cerevisiae deletion strains, locus YOR080W, strain dia2, hits give low values 1.02 | S. cerevisiae deletion strains, locus YOR083W, strain WHI5, hits give low values 1.01 | S. cerevisiae deletion strains, locus YOR106W, strain vam3, hits give low values 0.983 | S. cerevisiae deletion strains, locus YOR136W, strain idh2, hits give low values 1.03 | S. cerevisiae deletion strains, locus YOR144C, strain elg1, hits give low values 1.01 | S. cerevisiae deletion strains, locus YOR184W, strain ser1, hits give low values 1.01 | S. cerevisiae deletion strains, locus YOR231W, strain MKK1, hits give low values 1.03 | S. cerevisiae deletion strains, locus YOR265W, strain rbl2, hits give low values 1 | S. cerevisiae deletion strains, locus YOR270C, strain vph1, hits give low values 1.05 | S. cerevisiae deletion strains, locus YOR290C, strain snf2, hits give low values 1.01 | S. cerevisiae deletion strains, locus YOR316C, strain cot1, hits give low values 1.01 | S. cerevisiae deletion strains, locus YPL051W, strain arl3, hits give low values 1.02 | S. cerevisiae deletion strains, locus YPL055C, strain LGE1, hits give low values 1.03 | S. cerevisiae deletion strains, locus YPL078C, strain atp4, hits give low values 0.998 | S. cerevisiae deletion strains, locus YPL106C, strain sse1, hits give low values 1.03 | S. cerevisiae deletion strains, locus YPL240C, strain hsp82, hits give low values 1.01 | S. cerevisiae deletion strains, locus YPL241C, strain CIN2, hits give low values 1.01 | S. cerevisiae deletion strains, locus YPL256C, strain CLN2, hits give low values 1.01 | S. cerevisiae deletion strains, locus YPR119W, strain clb2, hits give low values 1.01 | S. cerevisiae deletion strains, locus YPR141C, strain kar3, hits give low values 1.03 | S. cerevisiae deletion strains, locus YPR163C, strain tif3, hits give low values 1.02 | S. cerevisiae deletion strains, locus YPR167C, strain met16, hits give low values 1.03 | S. cerevisiae deletion strains, strain wtn01, hits give low values 0.994 | S. cerevisiae strains, strain wild type, hits give low values 1.01

Source: PubChem BioAssay AID1159580 (chemical genetic matrix, 2015)
